The source made the active and inactive calls. Unless noted, the rule behind the calls is not given here.

A short description of experiment [1]: resazurin metabolic signal in HepG2 cells – cell-based, resazurin fluorescence, 24 h, PK04 Diversity Set, profiling panel (AID 1172). Note: test concentration not given here. The settings on record: HepG2 viability, higher = more signal. In general terms: Alamar Blue is a resazurin reagent that responds to reducing activity.
Experiment [2] is described as follows: budding yeast growth changes without added modifier – OD600, strain BY4716, 24 h, basal condition, primary screen (AID 1173). As to conditions: S. cerevisiae BY4716 growth, OD600, 24 h; higher = more signal, called active from +8 up or from −8 down.
The nature of experiment [3]: viability profiling in MM1S myeloma cells – cell-based, resazurin fluorescence, basal, 24 h, PK04 Diversity Set, profiling panel (AID 1174).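 Note: MM1S multiple myeloma cell line; test concentration not given here.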 As to conditions: higher = more signal, called active from +8 up or from −8 down.
Experiment [4] has as its target Dihydroorotate dehydrogenase (quinone), mitochondrial (Plasmodium falciparum (isolate 3D7)) (UniProt Q08210). Description: inhibition of P. falciparum DHODH – biochemical, C-terminal His tag, absorbance 600 nm, primary screen (AID 1175).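 Note: recombinant parasite enzyme with a five histidine tag at its C terminus; test concentration not given here.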 As to conditions: PfDHODH enzyme, DCIP absorbance 600 nm; higher = more signal, called active from +8 up or from −8 down.
The nature of experiment [5]: inhibition of PAO1 biofilm formation – strain PAO1, LB-PBS medium, absorbance 600 nm, primary screen (AID 1176). Note: test concentration not given here. As to conditions: P. aeruginosa PAO1 growth/biofilm, A600, 12 h; higher = more signal.
Experiment [6] in a line: growth modulation of vineyard yeast isolate – strain RM11-1a, OD600, basal, 24 h, primary screen (AID 1177).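 Note: cultures grown under basal conditions with no added stressor; test concentration not given here.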 As to conditions: S. cerevisiae RM11-1a growth, OD600, 24 h; higher = more signal, called active from +8 up or from −8 down.
Experiment [7] can be described thus: growth of efflux-deficient E. coli DRC39 – strain DRC39, OD650, 24 h, E. coli filamentation inducers, primary screen (AID 1178).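 Note: growth measured as culture turbidity by optical density at 650 nm; test concentration not given here.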 As to conditions: E. coli DRC39 acrAB, higher = more signal, called active from +8 up or from −8 down.
A short description of experiment [8]: growth of efflux-deficient E. coli DRC39 – strain DRC39, OD650, 48 h, E. coli filamentation inducers, primary screen (AID 1179).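 Note: screen aims at cell division blockers that make cells filament.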 As to conditions: E. coli DRC39 delta-acrAB growth, higher = more signal, called active from +8 up or from −8 down.
Experiment [9] in a line: viability profiling in RPMI8226 myeloma cells – cell-based, resazurin fluorescence, basal, 24 h, PK04 Diversity Set, profiling panel (AID 1180).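 Note: RPMI8826 multiple myeloma cell line at 5000 cells per well; test concentration not given here.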 The settings on record: higher = more signal.
Experiment [10] has as its target E3 ubiquitin-protein ligase XIAP (Homo sapiens) (UniProt P98170). Description: small molecules binding XIAP protein – biophysical, small-molecule microarray, fluorescence 635 nm, primary screen (AID 1181).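 Note: score merges 667 nm emission and signal to noise over triplicate slides.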 As to conditions: higher = more signal.

Sequence of E3 ubiquitin-protein ligase XIAP (Homo sapiens) (P98170 whole entry, looked up): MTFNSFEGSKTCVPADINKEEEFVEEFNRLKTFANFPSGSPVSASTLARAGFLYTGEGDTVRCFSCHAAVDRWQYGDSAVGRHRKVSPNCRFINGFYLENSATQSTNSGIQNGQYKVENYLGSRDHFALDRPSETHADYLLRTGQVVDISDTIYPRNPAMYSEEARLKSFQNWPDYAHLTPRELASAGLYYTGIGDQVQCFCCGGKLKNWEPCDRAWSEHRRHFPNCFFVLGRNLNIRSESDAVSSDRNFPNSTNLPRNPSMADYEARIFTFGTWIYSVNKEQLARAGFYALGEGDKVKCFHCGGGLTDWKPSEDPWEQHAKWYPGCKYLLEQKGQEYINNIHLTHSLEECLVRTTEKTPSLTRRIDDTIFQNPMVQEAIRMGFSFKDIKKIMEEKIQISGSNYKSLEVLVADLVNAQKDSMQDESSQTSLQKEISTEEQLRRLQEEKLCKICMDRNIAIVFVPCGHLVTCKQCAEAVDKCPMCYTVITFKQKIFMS
Sequence of Dihydroorotate dehydrogenase (quinone), mitochondrial (Plasmodium falciparum (isolate 3D7)) (Q08210 whole entry, looked up): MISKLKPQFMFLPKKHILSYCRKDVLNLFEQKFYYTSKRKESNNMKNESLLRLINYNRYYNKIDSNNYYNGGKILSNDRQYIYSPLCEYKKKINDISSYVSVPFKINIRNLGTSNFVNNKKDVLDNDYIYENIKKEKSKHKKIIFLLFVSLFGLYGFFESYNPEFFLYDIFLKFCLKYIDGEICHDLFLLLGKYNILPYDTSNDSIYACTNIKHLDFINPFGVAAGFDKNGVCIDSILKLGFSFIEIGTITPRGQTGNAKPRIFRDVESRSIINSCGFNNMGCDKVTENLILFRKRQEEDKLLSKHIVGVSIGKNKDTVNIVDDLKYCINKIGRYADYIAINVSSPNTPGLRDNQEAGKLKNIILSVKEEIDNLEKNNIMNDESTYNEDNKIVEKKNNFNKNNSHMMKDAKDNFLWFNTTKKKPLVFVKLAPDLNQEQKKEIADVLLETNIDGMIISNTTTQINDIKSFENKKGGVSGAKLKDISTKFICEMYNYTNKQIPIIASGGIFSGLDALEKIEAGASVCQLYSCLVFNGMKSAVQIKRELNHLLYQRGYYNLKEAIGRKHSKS

As to `O=C1C2C=CC(C(O)c3ccc(Br)cc3)N(Nc3ccccc3F)C2C(=O)N1c1ccccc1` (stereo not given), the z-score is 0.732 in experiment [1]; -2.45 (inactive) in experiment [2]; -0.18 (inactive) in experiment [3]; 0.629 (inactive) in experiment [5]; -1.17 (inactive) in [6]; 0.774 (inactive) in experiment [7]. The z-score in experiment [8] is 2.06 (inactive); in experiment [9], 0.489. Further, the figures for the composite z-score in experiment [4] and in experiment [10] were 0.356 (inactive) and 0.0933, respectively.

As for `CN1C(=O)C2C=CC(C(O)C#Cc3ccccc3)N(Nc3ccccc3)C2C1=O` (stereo not given), the z-score in [1] was -0.264; in [2], -1.36 (inactive); in [3], -1.06 (inactive); in [5], -0.103 (inactive); in experiment [6], 1.39 (inactive); in experiment [7], -0.0835 (inactive). Besides, the z-score in experiment [8] was -1.05 (inactive); in experiment [9], -0.633. In addition, the composite z-score was 0.164 (inactive) in [4] and 0.394 in experiment [10].

Consider `NCCCCCCNC(=O)[C@@H]1C[C@@H]2C(=O)N[C@@H](CCCCN)C(=O)N2[C@@H]1c1cccc(OCCO)c1`, for which the z-score in [1] was 1.1; in experiment [2], 0.0813 (inactive); in experiment [3], 0.193 (inactive); in experiment [5], -0.931 (inactive); in experiment [6], 0.58 (inactive); in experiment [7] it was 0.398 (inactive). The results for the z-score in experiment [8] and in [9] were 0.756 (inactive) and 0.685, respectively. The values for the composite z-score in experiment [4] and in experiment [10] were 0.169 (inactive) and 2.72, respectively.

As for `O=C(NCc1ccccc1)[C@@H]1c2ccccc2C(=O)N(Cc2ccccc2C(F)(F)F)[C@H]1c1ccc(CO)cc1`, the z-score is -0.431 in experiment [1]; 0.036 (inactive) in [2]; -0.433 (inactive) in [3]; 1.19 (inactive) in experiment [5]; 0.0858 (inactive) in experiment [6]; 0.232 (inactive) in [7]. Besides, the results for the z-score in experiment [8] and in experiment [9] were 0.56 (inactive) and -0.137, respectively. Besides, the composite z-score is 0.154 (inactive) in experiment [4] and -0.107 in experiment [10].

Take `COc1cccc(/C=C/C=O)c1`: the z-score in [1] is 0.445; in experiment [2], -6.49 (inactive); in experiment [3], -0.687 (inactive); in experiment [5] it was -0.131 (inactive); in experiment [6], 0.0721 (inactive); in experiment [7] it was 0.635 (inactive). In addition, the z-score in experiment [8] is 0.403 (inactive); in [9], 0.884. Moreover, the composite z-score in experiment [4] was -0.0136 (inactive); in [10] it was -0.0224.

Turning to `COC(=O)[C@@]1(Cc2ccc(F)cc2)[C@H]2c3cc(C(=O)N(C)C)n(Cc4cc(F)cc5c4OCOC5)c3C[C@H]2CN1C(=O)c1ccccc1`, the z-score is -0.933 in [1]; 0.434 (inactive) in [2]; -1.73 (inactive) in [3]; 0.728 (inactive) in [5]; -0.341 (inactive) in [6]; -0.462 (inactive) in experiment [7]. For the same compound, the z-score in experiment [8] was 0.164 (inactive); in experiment [9], -2.74. The composite z-score is -0.954 (inactive) in experiment [4] and 0.476 in [10].

As to `[N-]=[N+]=NCc1ccccc1C[C@]1(C(N)=O)N=C(c2ccc(OCCCO)cc2)O[C@H]1c1ccccc1`, the z-score in [1] was 1; in experiment [2] it was -0.198 (inactive); in [3], -0.726 (inactive); in [5], -0.786 (inactive); in [6] it was 1.4 (inactive); in experiment [7], 0.146 (inactive). The z-score is 0.98 (inactive) in [8] and -0.581 in [9]. Also, the composite z-score in [4] is 0.921 (inactive); in [10], 0.1.

Take `COc1ccc(NC(=O)O[C@H]2[C@H](OC(=O)Nc3ccccc3)[C@@H](OC(=O)Nc3ccccc3)[C@@H](OC)O[C@@H]2CO)cc1`: the z-score is -1.58 in experiment [1]; 0.559 (inactive) in experiment [2]; -2.86 (inactive) in experiment [3]; 0.304 (inactive) in experiment [5]; 2.89 (inactive) in [6]; 0.717 (inactive) in [7]. The z-score was -0.141 (inactive) in [8] and -1.61 in experiment [9]. The results for the composite z-score in experiment [4] and in [10] were 1.1 (inactive) and 0.131, respectively.

As to `CC(C)C[C@@H]1NC(=O)[C@@H]2C[C@H](C(=O)NCCCCCN)[C@H](c3ccc(O)cc3)N2C1=O`, the z-score is -1.3 in [1]; 0.732 (inactive) in experiment [2]; -0.205 (inactive) in [3]; -0.226 (inactive) in experiment [5]; 1.04 (inactive) in [6]; -0.496 (inactive) in [7]. In addition, the z-score in [8] was -0.728 (inactive); in [9] it was -0.354. Also, the composite z-score in experiment [4] is 0.582 (inactive); in [10], 0.0015.

Regarding `C=CCNC(=O)[C@@H]1[C@H]2C(=O)O[C@H](c3ccccc3)[C@H](c3ccccc3)N2[C@H](c2ccc(O)cc2)[C@@]12C(=O)N(C(=O)OCCOC)c1ccc(C#CC3(O)CCCCCC3)cc12`, the z-score is 0.919 in experiment [1]; 0.444 (inactive) in [2]; -0.689 (inactive) in experiment [3]; -0.123 (inactive) in experiment [5]; 0.3 (inactive) in experiment [6]; 0.891 (inactive) in experiment [7]. In addition, the z-score was 0.957 (inactive) in experiment [8] and 0.196 in experiment [9]. Moreover, the composite z-score in experiment [4] was 0.263 (inactive); in experiment [10] it was -0.391.

The values above are taken from PubChem BioAssay.
